The record followed here is PubChem BioAssay AID602292 (National Center for Advancing Translational Sciences (NCATS), 2012).

In all, about 1,300 compounds went through this assay and about 380 (29%) were called active. Another 37% or so got no clear call; they are omitted. Calls follow the shape of the dose curve; as a rule, active = well fitted inhibition curve with a large enough effect; inconclusive = small, poorly fitted or top-dose-only effect; inactive = flat fitted curve, though single readings scatter. Some of the results follow.
% is scaled to controls: 0 for no effect and ±100 for the full control effect; potency is read from the fitted curve at half-maximal effect.

Sequence of Thyrotropin receptor (Homo sapiens) (P16473 whole entry, looked up): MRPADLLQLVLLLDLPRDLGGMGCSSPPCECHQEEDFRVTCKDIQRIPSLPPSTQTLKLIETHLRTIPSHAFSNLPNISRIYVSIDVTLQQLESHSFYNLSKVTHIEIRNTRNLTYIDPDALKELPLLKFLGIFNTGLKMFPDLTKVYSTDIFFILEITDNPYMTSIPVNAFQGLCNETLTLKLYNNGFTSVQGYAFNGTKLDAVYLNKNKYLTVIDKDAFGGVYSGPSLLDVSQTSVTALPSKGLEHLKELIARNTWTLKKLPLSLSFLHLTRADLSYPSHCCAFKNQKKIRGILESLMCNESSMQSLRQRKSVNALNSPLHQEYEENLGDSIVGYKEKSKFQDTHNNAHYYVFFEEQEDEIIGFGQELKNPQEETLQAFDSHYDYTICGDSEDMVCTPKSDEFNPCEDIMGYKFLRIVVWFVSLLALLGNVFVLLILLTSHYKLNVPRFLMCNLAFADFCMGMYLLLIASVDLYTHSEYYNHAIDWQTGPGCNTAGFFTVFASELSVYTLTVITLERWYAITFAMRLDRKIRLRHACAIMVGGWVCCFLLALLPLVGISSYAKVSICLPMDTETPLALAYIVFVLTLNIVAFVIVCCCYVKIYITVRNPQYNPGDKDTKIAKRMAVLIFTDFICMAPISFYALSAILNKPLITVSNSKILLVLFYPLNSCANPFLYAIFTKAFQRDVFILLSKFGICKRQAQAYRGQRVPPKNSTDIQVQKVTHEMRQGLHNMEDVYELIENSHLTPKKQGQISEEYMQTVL

This test concerns the target Thyrotropin receptor (Homo sapiens) (UniProt P16473). The test is described as follows: qHTS for antagonists of the Thyroid Stimulation Hormone Receptor: Hit Validation in Primary Screen. Also: nearly all actives have a fitted effect of over 80% in size.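 As to activity change, negative = inhibition: cells stimulated with TSH at EC80 of 4 nM during compound exposure; cAMP by competitive HTRF where cellular cAMP lowers the 665 nm FRET signal.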 As to conditions: TSHR-expressing cells, cAMP antagonist mode; series mostly up to 58 µM; activity change, negative = inhibition: at the top concentration. The text has this: The thyroid-stimulating hormone receptor (TSHR) is a member of the 7 trans-membrane-spanning receptor (7TMR) family of cell surface receptors. TSHR-mediated hyperthyroidism is important in thyroid pathology. The development of small molecule antagonists of TSHR may lead to therapeutic approaches for TSHR-mediated hyperthyroidism caused by constitutively activating mutations or stimulating auto-antibodies associated with Graves' disease. Graves' disease is the leading cause of hyperthyroidism and is caused by autoantibodies that stimulate TSHR (TsAbs) causing thyroid growth and unregulated overproduction of thyroid hormones and existing treatments have liabilities (agranulocytosis). In addition, TSHRs are known to be expressed in multiple extrathyroidal tissues including bone, brain, kidney, testis, fat and cells of the immune system but the role of the TSHR in these tissues is not clear. Therefore, TSHR antagonists/inverse agonists could be used as probes of extrathyroidal TSHR function. Finally, TSHR inverse agonists, which are a subclass of antagonists that inhibit agonist-independent (or basal or constitutive) TSHR signaling, could be used to inhibit TSH-independent signaling in patients with recurrent or metastatic thyroid cancer who are receiving thyroid hormone to suppress TSH.
In collaboration between scientist from the NCGC and the NIDDK, a miniaturized HTRF high-throughput screen was developed. It's a cell based assay, where an anti cAMP antibody contains a fluorescent cryptate tag (excitation 337 nm; emission 620 nm) and the acceptor is cAMP-d2 (excitation 620 nm; emission 665 nm). When antibody and cAMP-d2 interact and are excited by a 337 nm light, a FRET occurs resulting in emission at 665 nm. The assay is competition between cAMP-d2 and cAMP (from the cell lysate). The homogeneous protocol allows for one step dispense after stimulation that is automation friendly. This is a hit validation assay using the primary screen format.
NIH Chemical Genomics Center [NCGC]
NIH Molecular Libraries Probe Centers Network [MLPCN]
Assay Provider: Marvin Gershengorn, NIDDK
1. 3ul of 200 TSHR freshly harvested cells/well are dispensed into a 1536 TC-treated white solid bottom plate.
2. Through pintool addition, 23nl of compounds and control in 100% DMSO are added to the plate.
3. Then 1ul of EC80 TSH (4nM final) is added to the plate.
4. Assay is incubated at 37 deg C for 2 hours.
5. 2ul of cAMP antibody diluted 1:20 in lysis buffer is added.
6. Immediately following, 2ul of d2 diluted 1:20 in HBSS is added seperately.
7. The assay is incubated for 30 minutes at ambient room temperature.
8. The result is obtained by using a ViewLux read-out with HTRF settings.
A general note: Quantitative high-throughput screening tests each substance at several concentrations.
Turning to `CCNC(=O)c1ccccc1NC(=O)C1CC(=O)N(C(C)C)C1` (stereo unspecified), the “activity change, negative = inhibition” value was -3.43% (inactive). Regarding `COc1ccc(CC(=O)Nc2cccc(-c3nnc(-c4cccc(C)c4)o3)c2)cc1OC`, the Potency is 4.26 µM (active). In the case of `O=C(CSc1n[nH]c(=O)n1C1CC1)c1ccc2c(c1)OCCO2`, the “activity change, negative = inhibition” value is -2.97% (inactive). As to `CC(CNC(=O)c1cc(COc2ccc3ncccc3c2)on1)c1ccccc1` (stereo unspecified), the Potency is 23.9 µM (active).

With `COc1ccc(C(=O)Nc2ccc(Cl)c(S(=O)(=O)Nc3ccccc3OC)c2)cc1`, the Potency was 12 µM (active). Regarding `CCN(CC)c1ccc(NC2=C(Cl)C(=O)c3ccccc3C2=O)cc1`, the Potency is 23.9 µM (active). `CCCCn1c(-c2csc3c2CCCC3)n[nH]c1=S`: the Potency is 30.1 µM (active). `CCCNc1c(NS(=O)(=O)c2ccc(Br)cc2)c(=O)oc2ccccc12`: the “activity change, negative = inhibition” value was -1.84% (inactive). Same read-out and setting: in the case of `O=C(Nc1nnc(S(=O)(=O)N2CCCC2)s1)c1ccccc1F` it was -9.65% (inactive); in that of `CC(C)NC(=O)COc1coc(CN2CCN(c3ccccc3F)CC2)cc1=O`, -7.58% (inactive).

For the molecule `O=C(N/N=C/c1cccc(Oc2ccc([N+](=O)[O-])cc2[N+](=O)[O-])c1)c1cncc(Br)c1`, the Potency is 30.1 µM (active). Turning to `c1ccc(CNc2ncnc3scc(-c4cccs4)c23)nc1`, the Potency is 21.3 µM (active).

On to `Cc1cc(C(=O)CSc2nc3ccccc3[nH]2)c(C)n1CC1CCCO1` (stereo unspecified), for which the Potency was 21.3 µM (active). Regarding `O=C(CSc1nnc(NC(=O)c2cccc(Br)c2)s1)NCC1CCCO1` (stereo unspecified), the “activity change, negative = inhibition” value is -5.53% (inactive). As to `CC1=CC(=O)C(C(C)C)=C/C1=N/OS(=O)(=O)c1ccccc1`, the Potency was 8.49 µM (active). As to `COc1ccc(NC(=O)/C(Cl)=C(/Cl)S(=O)Cc2ccccc2Cl)cn1` (stereo unspecified), the Potency is 21.3 µM (active).

As to `CCc1ccc(N/C(SCc2cccc(F)c2)=C(/C#N)C(=O)NCc2ccco2)cc1`, the “activity change, negative = inhibition” value is -5.33% (inactive). Still for that read-out and setting: next, `CSc1cccc(NC(=O)CN2C(=O)COc3ccc(S(=O)(=O)N4CCOCC4)cc32)c1`: -4.44% (inactive). On to `CSC1=NSC2=NC(=O)/C(=C\c3coc4ccccc4c3=O)C(=N)N12`, for which the Potency is 2.69 µM (active).

For the molecule `Cc1c(Nc2cc(Cl)c3nonc3c2[N+](=O)[O-])c(=O)n(-c2ccccc2)n1C`, the Potency was 26.9 µM (active). Take `CC(=O)N1CCc2cc(Br)cc(S(=O)(=O)N3CCC(C(=O)O)CC3)c21`: the “activity change, negative = inhibition” value is -11.2% (inactive). Take `N#C/C(=N\Nc1ccc(S(=O)(=O)N2CCc3ccccc32)cc1)C(N)=S`: the Potency was 9.53 µM (active).

As to `COc1ccc(OC)c(C2=NOC(C(=O)NCC3CCCO3)C2)c1` (stereo unspecified), the “activity change, negative = inhibition” value is -3.8% (inactive). Consider `COC(=O)c1nc2n(n1)C(c1cccc(Cl)c1)C1=C(CCCC1=O)N2` (stereo unspecified), for which the “activity change, negative = inhibition” value was -1.3% (inactive). As to `CC1CCCC(NC(=O)CN2C(=O)COc3ccccc32)C1C` (stereo unspecified), the “activity change, negative = inhibition” value was -7.14% (inactive). Regarding `O=C(Nc1cc(Sc2nc3ccccc3s2)cc([N+](=O)[O-])c1)c1ccccc1F`, the “activity change, negative = inhibition” value was -6.57% (inactive). Regarding `CC(C)c1cc(=O)n2[nH]c(SCc3ccccc3)nc2n1`, the “activity change, negative = inhibition” value was -0.807% (inactive). `Cc1ccc(S(=O)(=O)Oc2ccc(/C=C(/NC(=O)c3ccccc3)C(=O)Nc3ccccc3)cc2)cc1`: the “activity change, negative = inhibition” value is -1.41% (inactive).

In the case of `COc1cc2c(cc1OC)CN(C(=S)NC(=O)c1ccccc1)CC2`, the “activity change, negative = inhibition” value was 1.18% (inactive). Still for that read-out and setting: next, `O=C(NC(=S)Nc1ccc(C(=O)N2CCOCC2)cc1)c1ccc([N+](=O)[O-])cc1`: -4.55% (inactive). Consider `CS(=O)(=O)c1ccc(N2CCN(c3ccccn3)CC2)c([N+](=O)[O-])c1`, for which the “activity change, negative = inhibition” value is -8.56% (inactive).

As to `Cc1cccc(OCc2nnc(SCC(=O)N3c4ccccc4CCc4ccccc43)o2)c1`, the “activity change, negative = inhibition” value is -4.87% (inactive). Still for that read-out and setting: next, `Cc1ccc(S(=O)(=O)N2CCOCC2)cc1N/N=C(\C#N)c1nc2ccccc2[nH]1`: -10.7% (inactive).

In the case of `Cc1ccc(S(=O)(=O)NCCNc2ccc([N+](=O)[O-])cc2)cc1`, the “activity change, negative = inhibition” value was -6.89% (inactive). Same read-out and setting: in the case of `O=C(c1cccc(Cl)c1)N1CCN(Cc2ccc3c(c2)OCO3)CC1` it was -6.83% (inactive). For `CCOc1ccccc1-n1c(=S)sc2c(=O)n(-c3ccc(F)cc3)c(SCC(=O)O)nc21`, the “activity change, negative = inhibition” value is -3.34% (inactive). On to `COc1ccc(OC)c2c1C(=O)C(Cl)=C(Cl)C2=O`, for which the Potency was 33.8 µM (active).

For the molecule `O=C(Nc1ccccc1C(=O)N1CCN(c2cccc(Cl)c2)CC1)C1=CSCCO1`, the “activity change, negative = inhibition” value was -14.7% (inactive).

Take `O=C1NC(=S)S/C1=C\c1cc2ccccc2nc1N1CCCCC1`: the Potency is 13.5 µM (active).

For the molecule `COc1ccc(N2CCN(C(=O)[C@H](C)NC(=O)c3ccccc3Cl)CC2)cc1`, the “activity change, negative = inhibition” value was -4.81% (inactive).

As for `COc1ccc(CNCc2cc(C)c(OC)cc2C)c(OC)c1`, the “activity change, negative = inhibition” value was -2.56% (inactive).

`C#C[C@]1(OC(C)=O)CCC2C3CCC4=CC(=O)CC[C@@H]4C3CC[C@@]21C` (stereo partly specified): the Potency is 13.5 µM (active). `O=C1C=C(c2ccc3[nH]ccc3c2)C[C@@H](c2ccc(Cl)cc2)C1`: the “activity change, negative = inhibition” value is -9.05% (inactive). As to `CC(=O)N1c2ccc(S(=O)(=O)NCCC(=O)Nc3ccccc3C)cc2CC1C` (stereo unspecified), the “activity change, negative = inhibition” value was -0.317% (inactive). For the molecule `N#Cc1cccc(NC(=O)COC(=O)c2cc(S(=O)(=O)Nc3ccccc3Cl)ccc2O)c1`, the Potency is 12 µM (active).

On to `Cc1cc(OCc2cc(C(=O)NCc3csc(C(C)C)n3)no2)cc(C)c1Cl`, for which the “activity change, negative = inhibition” value is -20.8% (inactive). `O=C(COc1cccc2ccccc12)Nc1ccc(Cl)cc1C(=O)O`: the Potency was 4.78 µM (active). Same read-out and setting: in the case of `CN(C)c1ccc(/C=C/c2cc[n+](C)cc2)cc1` it was 37.9 µM (active).

For the molecule `Cc1cc(C)c2oc(C(=O)Nc3ccc(S(=O)(=O)Nc4nccc(C)n4)cc3)cc(=O)c2c1`, the “activity change, negative = inhibition” value is -4.03% (inactive).

For `CC(C)N(C(=O)Cn1c(-c2cccnc2)ccc(C#N)c1=O)C(C)C`, the “activity change, negative = inhibition” value is -6.8% (inactive). For the molecule `COc1ccc(N2CCN(c3ncnc4sc(C(=O)NCC5CCCO5)c(C)c34)CC2)cc1` (stereo unspecified), the “activity change, negative = inhibition” value is -1.12% (inactive). With `C=CCn1c(SCC(=O)c2cccs2)nc2sc(CC)cc2c1=O`, the Potency was 21.3 µM (active).

Take `O=C1OC(CC(=O)N(Cc2nnc(-c3ccc(Cl)cc3)o2)C2CC2)c2ccccc21` (stereo unspecified): the “activity change, negative = inhibition” value is -6.17% (inactive).

As for `CC(=O)c1cccc(NS(=O)(=O)c2cc(-c3cnc(C4CC4)o3)ccc2C)c1`, the Potency is 21.3 µM (active). As to `O=C(c1ccc2c(c1)OCO2)N1CCN(S(=O)(=O)c2ccc(Cl)cc2)CC1`, the “activity change, negative = inhibition” value was -1.21% (inactive). Regarding `Cn1cc(Cl)c(C(=O)N/N=C/c2ccc3c4c(cccc24)CC3)n1`, the “activity change, negative = inhibition” value was -4.26% (inactive). With `COc1ccc(CCNC(=O)c2ccc(-c3ccc([N+](=O)[O-])cc3Cl)o2)cc1OC`, the Potency was 23.9 µM (active). Regarding `O=C1NC(=O)/C(=C/c2ccccc2Oc2ccc(Cl)cc2)S1`, the “activity change, negative = inhibition” value is -8.27% (inactive).

On to `Cc1ccc(SCC(=O)NCc2ccccc2C)cc1`, for which the “activity change, negative = inhibition” value is -8.01% (inactive). Turning to `CC(C)Oc1ccc(C(=O)NCCNC(=O)c2ccco2)cc1`, the “activity change, negative = inhibition” value was -4.87% (inactive). As for `COc1cc(C(=O)NCCNC(=O)c2cnccn2)cc(OC)c1OC`, the “activity change, negative = inhibition” value is -3.03% (inactive).
